Screening results as filed in PubChem BioAssay.
Sm TGR block – blocks Schistosoma mansoni thioredoxin glutathione reductase; AID 485364; purified TGR, DTNB reduction, TNB absorbance 405 nm; Q962Y6; Potency, µM (series often up to 114 µM), without a hit: top-dose activity change, negative = inhibition, usual class: inhibitors; hit rate 3% among 360,000; further: nearly all actives have a fitted effect of over 60% in size
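Kinetic colorimetric format: TGR-catalysed, NADPH-driven DTNB reduction monitored via TNB absorbance. Enzyme dispensed at 20 nM; compound exposure 15 min at room temperature before reaction start.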
RE007 growth inh – less growth of the S. pombe RE007 Vpr strain | S. pombe RE007 Vpr strain, BacTiter-Glo ATP luminescence, 24 h | Potency, µM (top dose mostly 92.2 µM), for the others: top-dose activity change, negative = less growth, actives largely listed as inhibitors | hit rate 0.21% among 360,000 | AID 651644; active means well fitted falling curve with a large enough effect; inconclusive means small, poorly fitted or top-dose-only effect; inactive means no such curve, though single readings can be large or run the other way; further: nearly all actives have a fitted effect of over 50% in size
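Fission yeast strain RE007, carrying one chromosomally integrated HIV-1 vpr copy, was seeded at OD 0.01 in PMG+AL medium with 23 nL pinned compound. After 24 h at 30 °C and 99% humidity, viability was read by BacTiter-Glo luminescence.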
TbPYK inhibitor – T. brucei pyruvate kinase inhibition; Potency, µM (series often up to 76.8 µM), inactives show at the highest dose activity, negative = inhibition, usual class: inhibitors; TbPYK enzyme, Kinase-Glo Plus ATP luminescence, 45 min; AID 624173; hit rate 0.12% among 410,000; further: nearly all actives have a fitted effect of over 50% in size
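In this concentration-response screen, enzyme-free wells defined baseline while DMSO plates tracked drift. Each reaction combined TbPYK, substrate, compound and 130 uM ADP for 45 min at room temperature. Kinase-Glo Plus luminescence gave the signal.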
FMDV antiviral – foot and mouth disease virus antiviral activity | AID 1159524 | Potency, µM (top dose mostly 57.9 µM), for inactives: at the top dose activity change, negative = inhibition, actives largely listed as inhibitors | hit rate 1.2% among 410,000 | FMDV antiviral cell-based qHTS; calls by dose curve; tested in HEK293T cells; further: read-out not given here; nearly all actives have a fitted effect of over 45% in size
* = called active by the depositor; ? = inconclusive; / = no result given; [ ] = another dose, or the depositor's remark. Rows were chosen to be rich in hits. Some 3.7% of all compounds tested hit in one or more screens of this group. Unless noted, the call rests on the fitted dose curve; in most records, active means well fitted curve in the direction sought with a large enough effect; inconclusive means small, poorly fitted or top-dose-only effect, or another doubt; inactive means no such curve, though single readings can be large; an effect the other way counts as inactive or inconclusive. On the % scale 0 is the no-effect control and ±100 the full control effect; potency means the concentration at half of the fitted maximal effect.

SMILES	Sm TGR block	RE007 growth inh	TbPYK inhibitor	FMDV antiviral
COc1ccc(CN2CCNC(=O)C2CC(=O)NC2CCCC2)c(OC)c1 (configuration not stated)	-35%	-3%	-1%	?
Cc1coc2c1c(C)cc1oc(=O)c(CC(=O)NCc3ccc(Cl)cc3)c(C)c12	2%	/	-2%	7%
CCCC(=O)N1CCN(c2ccc(NC(=O)c3cc4ccccc4o3)cc2Cl)CC1	0%	-16%	-6%	4.5µM*
CN(C)c1ccc(Nc2nc(N)c3ccccc3n2)cc1	?	25µM*	?	7.1µM*
COc1cccc(NC(=O)NC2(C(F)(F)F)Oc3ccccc3O2)c1	40µM*	-5%	-4%	-20%
Cc1noc(/C=C/c2ccco2)c1S(=O)(=O)N1CCC(C(=O)N(C)Cc2ccccc2)CC1	13µM*	13%	-1%	-7%
CC1(C)CC2(CC(c3ccc(F)cc3)c3ccc(O)cc3O2)NC(=S)N1 (configuration not stated)	1%	18%	-4%	?
CCCCNc1c(-c2cccc(-c3cc(C(C)=O)cs3)c2)nc2ccc(C)cn12	-1%	-26%	0%	?
C/C(=N\NC(=O)c1ccc(CSc2nc(C)cc(C)n2)cc1)c1ccco1	45µM*	4%	-1%	19%
Cc1cc2c(N)cccc2nn1	25µM*	-11%	-11%	-9%
Cn1nnnc1Sc1ncnc2scc(-c3cccc(C(F)(F)F)c3)c12	/	/	-2%	22µM*
COc1ccccc1N1CCN(c2nc3ccc(C)cc3n3nnnc23)CC1	4%	/	5%	-1%
N[C@@H](Cc1ccc(N(CCCl)CCCl)cc1)C(=O)O	14µM*	6%[18.4 µM]	3%	-20%
Cc1cccc(NC(=O)C2CCN(S(=O)(=O)c3ccc4ccccc4c3)CC2)n1	-2%	-15%	1%	25µM*
COc1ccccc1NC(=O)CN1C(=O)C(C)(C)c2ccccc21	11%	/	13%	-22%
CN(C)CCNc1oc(COc2ccc(Cl)cc2Cl)nc1C#N	?	-9%	0%	17%
Cc1cc(C)cc(Nc2cc(-c3ccccc3)nc(C)n2)c1	-4%	/	2%	?
COc1ccc(OC)c(NC(=O)CN2C(=O)CCc3cc(S(=O)(=O)N4CCCCC4)ccc32)c1	5%	/	0%	-6%
COc1ccccc1N1CCN(C(=O)CN2C(=O)COc3ccc(S(=O)(=O)N4CCC(C)CC4)cc32)CC1	-6%	/	-3%	-14%
CCCCCCCCCCCCCCCC[N+](C)(C)Cc1ccccc1	/	/	8%	/
Cc1cc(CN2CCCC(CNC(=O)c3ccc(F)cc3)C2)cc(C)c1O (configuration not stated)	35µM*	10%	0%	-8%
Cc1ccc(CCC(=O)Nc2ccc(S(N)(=O)=O)cc2)o1	14µM*	4%	-26%	-5%
Cn1c(=O)oc2cc(S(=O)(=O)N3CCCC(C(=O)N4CCN(c5cccc(Cl)c5)CC4)C3)ccc21 (configuration not stated)	2%	/	-6%	25µM*
CN(CC1COc2ccccc2O1)c1nc(-c2cccnc2)nc2ccccc12 (configuration not stated)	3%	-19%	0%	25µM*
C=CCC[C@@H](Cc1ccc(F)cc1)C(=O)OC[C@@H](C)NC(=O)[C@@H](CC=C)CC(=O)N[C@H](CO)Cc1ccccc1	/	-5%	4%	40µM*
SMILES	Sm TGR block	RE007 growth inh	TbPYK inhibitor	FMDV antiviral
CC(C)(C)c1ccc(C(=O)Nc2ccc3nc(SCC(=O)N4CCCC4)sc3c2)cc1	15%	/	-1%	10µM*
CCOC(=O)CSc1nnc(NCC(=O)OC)c(=O)[nH]1	16µM*	-5%	-19%	-2%
CC(C)NC(=O)c1nn2c(C(F)(F)F)cc(-c3ccco3)nc2c1Cl	?	-9%	27%	-8%
O=C1NC(c2cccc3ccccc23)Nc2ccccc21 (configuration not stated)	/	?	-3%	5%
CN(C)S(=O)(=O)c1cccc(NC(=S)Nc2cc(Cl)cc(Cl)c2)c1	?	1%	0%	-15%
O=C(NCCCN1CCN(c2ccc(F)cc2)CC1)c1cc2c(Cl)nc3ccccc3c2s1	-1%	/	1%	?
Cc1cc(C)cc(N2C(=O)CC(N3CCOCC3)C2=O)c1 (configuration not stated)	50µM*	-10%	-1%	7%
O=C1C=C(CO)OCC1=O	/	/	2%	/
O=S(=O)(c1ccc(F)cc1)c1nc(-c2ccccc2F)oc1N1CCCCC1	10µM*	-12%	-17%	-8%
CC(Oc1ccccc1)C(=O)Nc1ccc(C(=O)OCc2cc(=O)n3ccsc3n2)cc1 (configuration not stated)	-4%	/	-2%	25µM*
CCC(CC)C1C(C#N)=C(N)Oc2n[nH]c(C)c21 (configuration not stated)	-3%	9%	2%	35µM*
COc1ccc(-c2oc3ccc(N4CCOCC4)cc3c2C#CCO)cc1	/	-14%	-9%	28µM*
C[C@H]1CCC[C@]2(C)C[C@H]3OC(=O)C(CN4CCCCCC4)[C@H]3C=C12 (some centres not stated)	0%	-21%	9%	22µM*
Cc1c2oc3c(C)ccc(C(=O)N[C@@H]4C(=O)N[C@@H](C(C)C)C(=O)N5CCC[C@@H]5C(=O)N(C)CC(=O)N(C)[C@@H](C(C)C)C(=O)O[C@H]4C)c3nc-2c(C(=O)N[C@@H]2C(=O)N[C@@H](C(C)C)C(=O)N3CCC[C@@H]3C(=O)N(C)CC(=O)N(C)[C@@H](C(C)C)C(=O)O[C@H]2C)c(N)c1=O	/	/	/	-2%
COc1ccc(NC(=O)CCNS(=O)(=O)c2ccc(Cl)c([N+](=O)[O-])c2)cc1S(N)(=O)=O	35µM*	9%	-1%	3%
C=CC[N+]1([C@H]2C[C@H]3[C@@H]4CC[C@H]5C[C@H](O)[C@@H](N6CCOCC6)C[C@]5(C)[C@H]4CC[C@]3(C)[C@H]2OC(C)=O)CCCC1	/	/	-9%	/
COc1ccc(CSc2nc3ncccc3[nH]2)cc1	3%	/	-4%	6%
Cc1ccc(Nc2ccc([N+](=O)[O-])nc2[N+](=O)[O-])cc1	45µM*	0%	-13%	-18%
COc1ccc2c(c1)sc1ncc(C(=O)NCc3ccc(Cl)cc3)c(=O)n12	2%	/	-1%	-4%
CCN1CCN(C(c2ccccc2Cl)c2c(O)cc(C)n(CCOC)c2=O)CC1 (configuration not stated)	3.5µM*	/	9%	-19%
CC(C)NC(=O)CCCN1C(=O)c2ccccc2Sc2ncccc21	79µM*	1%	-9%	-6%
COc1ccc(C)cc1NC(=O)c1cnc2ccc(C)cn2c1=O	-14%	/	1%	6%
O=C(Cn1cccc1)N1CCN(C(c2ccccc2)c2ccccc2)CC1	40µM*	-21%	-3%	5%
O=C(O)CCc1ccc(-c2ccc(Cl)cc2)n1CCC(=O)O	22µM*	-1%	-5%	/
Cc1ccccc1NC(=O)CC1SC(=NC2CCCCC2)NC1=O (configuration not stated)	-31%	-15%	5%	-23%
SMILES	Sm TGR block	RE007 growth inh	TbPYK inhibitor	FMDV antiviral
Cc1cccc(Cn2c(=O)n(CC3CCC(C(=O)N4CCC(C)CC4)CC3)c(=O)c3sccc32)c1 (configuration not stated)	1%	/	0%	32µM*
O=C(O)CCCc1ccc(N(CCCl)CCCl)cc1	50µM*	-8%[18.4 µM]	4%	-4%
Cc1ccc(CN(C)C(=O)c2cccc(S(=O)(=O)N3CCc4ccccc4C3)c2)o1	28µM*	-1%	?	0%
O=C(NC(=S)Nc1cccc2c(O)cccc12)c1ccco1	25µM*	-17%	-2%	14%
COc1ccccc1-c1cc2nc(-c3ccccc3)cc(N3CCN(C(=O)c4ccco4)CC3)n2n1	/	1%	-9%	4.5µM*
COc1ccc(S(=O)(=O)c2cc(NS(=O)(=O)c3ccc(Cl)cc3)c(C)c(C)c2O)cc1	-23%	/	7%	8%
